EP2 antag: human EP2 receptor antagonists, primary screen, TR-FRET cAMP, C6 glioma cells; 260,000 compounds, 0.52% hits; C6 glioma cells expressing human EP2; cells stimulated with saturating PGE2; Prostaglandin E2 receptor EP2 subtype (Homo sapiens), P43116; inhibition, % at 25 µM; AID 1422, 2008;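 active means percent inhibition above 40 after rounding to a whole number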;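 further: rat C6 glioma host cells with rolipram phosphodiesterase inhibitor present; the protocol text gives 20 µM as final concentration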
EP2 mod: EP2 receptor modulators, cAMP readout, primary screen, cell-based, HTRF cAMP, PGE2 stimulation. Prostaglandin E2 receptor EP2 subtype (Homo sapiens), P43116. 260,000 compounds, 0.83% hits. EP2-expressing cells, cAMP HTRF FRET, PGE2 co-stimulation. induction, % at 25 µM. AID 940, 2007;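 active means compounds whose cAMP rise, as percent of the full-agonist control response, exceeds 60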;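 further: rat C6 glioma line stably carrying human EP2 under a CMV promoter; the protocol text gives 20 µM as final concentration; 100% = response of wells given 1 µM PGE2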
Furin inhibitor: human furin inhibitors, primary screen, biochemical, fluorescence intensity; 220,000 compounds, 0.061% hits; AID 463115, 2010; P09958; inhibition, % at 20 µM or 30 µM; purified furin, fluorogenic substrate cleavage; in the data active means inhibition above about 25%
Target sequence (P09958 108-714 limits assumed): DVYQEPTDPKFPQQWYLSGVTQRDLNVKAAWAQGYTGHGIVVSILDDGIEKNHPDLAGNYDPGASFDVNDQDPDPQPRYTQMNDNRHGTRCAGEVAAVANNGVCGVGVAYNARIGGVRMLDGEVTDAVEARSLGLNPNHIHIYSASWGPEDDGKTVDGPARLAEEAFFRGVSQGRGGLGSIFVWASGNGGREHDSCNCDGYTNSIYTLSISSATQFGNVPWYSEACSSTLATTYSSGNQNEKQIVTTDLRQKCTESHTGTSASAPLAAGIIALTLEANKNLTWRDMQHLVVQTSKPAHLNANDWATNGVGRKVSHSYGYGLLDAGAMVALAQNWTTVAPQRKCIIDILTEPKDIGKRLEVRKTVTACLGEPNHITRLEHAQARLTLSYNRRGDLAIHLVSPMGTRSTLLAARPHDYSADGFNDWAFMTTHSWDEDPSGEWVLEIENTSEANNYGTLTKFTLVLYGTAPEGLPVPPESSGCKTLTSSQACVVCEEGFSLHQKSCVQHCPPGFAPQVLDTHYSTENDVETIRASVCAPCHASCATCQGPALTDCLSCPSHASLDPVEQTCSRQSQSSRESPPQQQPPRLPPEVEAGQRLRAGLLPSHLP
m-calpain inh: inhibitors of pig calpain II, primary screen, biochemical, fluorogenic peptide substrate, 1536-well; AID 1236, 2008; 220,000 compounds, 0.37% hits; purified calpain II, 30 min; inhibition, % at 16 µM;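 active means inhibition above about 50%, limit read from the data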
Efa HMGR inh: inhibitors of E. faecalis class II HMGR, primary screen, biochemical, Enterococcus faecalis; HMG-CoA reductase (Enterococcus faecalis, mvaE); purified E. faecalis HMGR, NADPH absorbance 340 nm kinetic; inhibition, % at 10 µM; 190,000 compounds, 0.41% hits;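 active means inhibition above a set limit, the median over all tested compounds plus 3 SD, cut at about 9.5% in these data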;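 further: enzyme runs in reverse so mevalonate oxidation gives rising NADPH absorbance; 0% = complete reaction with DMSO and 100% = background rate lacking mevalonate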
* marks the source's active call; other numbers are inactive results; x = no result given; ! = a repeat was not active. Only some compounds are listed: those with a hit (about 1.9% of all), similar ones and a draw of the others.

SMILES	EP2 antag	EP2 mod	Furin inhibitor	m-calpain inh	Efa HMGR inh
CCOC(=O)CSc1ccc(-c2nc3ccccc3[nH]2)cn1	42*!	-49	-8	-27	-2
COc1cccc(-c2cc3nc(C4CCNCC4)cc(N)n3n2)c1	x	-68	x	x	x
CSc1cccc(NC(=O)CSc2ccc(Cl)cc2)c1	16	-29	-12	51*	-2
CCCC(CCC)C(=O)Nc1ccc(NC(=O)c2ccco2)c(C)c1	12	-26	x	x	x
O=C1c2ccccc2C(=O)N1c1cccc(-c2nc3ccccc3o2)c1	13	28	-14	-3	-5
O=C(CSc1nccc(=O)[nH]1)Nc1ccccc1Cl	15	25	x	x	x
COc1cc(/C=C2\SC(=S)NC2=O)ccc1OS(=O)(=O)c1ccccc1	8	-49	0	62*	5
Cc1ccccc1-n1cc(CNCc2c(C(=O)N(C)C)nc3ccc(Cl)cn23)cn1	10	2	-26	-29	13*
Cc1cc(SCC(=O)c2ccc(Br)cc2)cc(C)[o+]1	48*	16	x	x	x
NC(=O)CSc1nc2ccccc2c(=O)n1CCc1ccccc1	12	-62	x	x	x
O=C(Cn1ncc2c(=O)oc3ccccc3c21)NC1CC1	21	19	-26	-27	-1
CN1CCN(c2ccccc2NC(=O)c2cccc(OCc3ccccc3)c2)CC1	7	-3	35*	0	2
O=C1CC(N2CCC(c3nc4ccccc4o3)CC2)C(=O)N1Cc1cccs1 (stereo not drawn)	14	-1	27*	-5	-6
COC(=O)[C@@]1(Cc2ccc(F)cc2)[C@H]2c3cc(C(=O)N(C)C)n(Cc4nc5ccccc5[nH]4)c3C[C@H]2CN1C(=O)c1ccccc1	10	13	-20	-104	11*
C/C(=N\NC(=S)NCc1ccccc1)c1ccccc1F	3	64*	-15	22	-2
CC(C)c1ccc(N(CC(=O)N2CCC(C(N)=O)CC2)S(C)(=O)=O)cc1	9	10	x	x	x
C=C1C2CC[C@@]3(C)[C@H](c4ccoc4)OC(=O)C[C@]13O[C@H]1CC(=O)C(C)(C)C(CC(=O)OC)C21C (stereo partly drawn)	9	16	x	x	x
CC(=O)N(c1nc(CCl)cs1)c1ccc(C)cc1C	10	62*	-15	-23	-8
CC(C)C(=O)N1CCN(c2ccccc2N)CC1	11	12	-25	81*	0
Cc1cc2cc(C(c3nnnn3CC3CCCO3)N3CCCc4ccccc43)c(=O)[nH]c2cc1C (stereo not drawn)	0	23	-10	-180	3
O=c1c2oc3ccccc3c2[nH]c(=S)n1-c1ccc(F)cc1	15	65*	-18	-1	-1
COc1ccc2[nH]c(=O)c(CN(Cc3cccnc3)S(=O)(=O)c3c(C)cc(C)cc3C)cc2c1	17	-17	x	x	x
C[N+](C)(C)/N=C/c1ccc(O)c(O)c1	31	15	x	x	x
COc1ccccc1N1C(=O)C2CC(C)=C(C)CC2C1=O (stereo not drawn)	16	10	-17	-17	-4
CC(=O)C1=C(O)C(=O)N(CC#N)C1c1ccccc1 (stereo not drawn)	10	1	x	x	x
SMILES	EP2 antag	EP2 mod	Furin inhibitor	m-calpain inh	Efa HMGR inh
COc1cc(NC(=S)NC(=O)c2ccc(C(C)(C)C)cc2)ccc1NC(=O)c1cccs1	7	43	-13	6	0
COC(=O)c1cc(OC)c(=O)c2c(OC)c(OC)ccc2c1	11	47	x	x	x
CC(C)(C)C1CCC(=NNC(=O)c2cc3c(s2)CCCC3)CC1 (stereo not drawn)	4	-7	-4	10	-1
O=C(C1CC(c2cccc(Br)c2)=NO1)N1CCCC1 (stereo not drawn)	9	-31	x	x	x
Clc1ccc2c(c1)c1cc(Cl)ccc1n2CN1CCOCC1	2	64*	-15	-11	3
O=C1c2ccccc2C(=O)c2c(Nc3cc4c5c(ccc6c7ccc8c9c(cc(Nc%10cccc%11c%10C(=O)c%10ccccc%10C%11=O)c(c3c56)c97)-c3ccccc3C8=O)C(=O)c3ccccc3-4)cccc21	44*	2	x	x	x
CN1CCC[C@H]1c1cccnc1.O=C(O)c1ccccc1O.O=C([OH2+])c1ccccc1O.O=C([OH2+])c1ccccc1O.[Mn+2]	40*	29	x	x	x
COc1cccc2c(=S)c(CCC(C)=O)c(C)[nH]c12	7	63*	-29	-94	-2
O=c1cc(CSc2ccc([N+](=O)[O-])cc2)nc2sccn12	4	4	-11	-5	15*
CC1CCN(c2ccc(NC(=O)c3cccnc3)cc2)CC1	10	13	25*	3	-4
CCOc1ccc(-n2c(=S)sc3c(=O)[nH]c(SCC(=O)N4CCC(C)CC4)nc32)cc1	-2	62*	-24	-51	-1
